This passage reports Potency results from PubChem BioAssay AID1845227 (National Center for Advancing Translational Sciences (NCATS), 2023).

Each structure is given as a SMILES string. Results filed as inconclusive are left out. Entries that show only a call come without a potency. The source made the active and inactive calls. Calls follow the shape of the dose curve; as a rule, active = well fitted inhibition curve with a large enough effect; inconclusive = small, poorly fitted or top-dose-only effect; inactive = no such curve, though single readings can be large or run the other way.
Potency is read from the fitted curve at half-maximal effect.

This experiment addresses Luciferin 4-monooxygenase (Photinus pyralis) (UniProt P08659). Nature of the experiment: Confirmatory firefly luciferase (FLuc) qHTS assay for identification of artifact compounds. The settings on record: purified FLuc enzyme, luminescence, 5 min; series mostly up to 38.9 µM. The procedure, abridged: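 Compounds mixed 15 min with 10 uM luciferin/10 uM ATP, then 10 nM firefly luciferase added for 5 min at pH 7.6. Luminescence percent inhibition, scaled to no-enzyme and DMSO controls, fitted to Hill equation.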
For the compound `O=c1oc2ccc(Br)cc2cc1-c1csc(-c2ccc(Cl)cc2)n1`, the Potency result is “inactive”.
As for `CC1=C(C(=O)Nc2ccc(Cl)cc2)C(c2ccccc2C)n2ncc(C(=O)Nc3ccc(C)cc3)c2N1` (stereo not drawn), the Potency result is “inactive”.
In the case of `Cc1cc(Cl)ccc1NC(=O)c1cc2ccccn2n1`, the Potency was 8.64 µM (active).
The entry for `CCCOc1ccc(C(=O)Nc2ccc3oc(-c4ccncc4)nc3c2)cc1` is “inactive”.
The entry for `Nc1ccc(F)cc1F` is “inactive”.
The entry for `COc1ccc(NC(=O)Cc2noc3ccc(C)cc23)cc1Cl` is “inactive”; for `Cc1cn(C)c(CC(=O)N2CCN(c3ccccc3F)CC2)c1C(=O)O` it is “inactive”; for `Cc1ccc(Nc2c(-c3ccc(C)cc3)nc3c(C)cccn23)cc1` it is “inactive”.
As to `Cc1cccc(CSc2nc3cc(C(=O)NC4CCCC4)ccc3c(=O)n2Cc2ccccc2)c1`, the Potency entry was “inactive”.
The entry for `CCCc1cc(=O)[nH]c(SCc2nc(-c3ccccc3F)no2)n1` is “inactive”.
The entry for `CCOC(=O)c1c(S(=O)(=O)NCC(=O)N2CCN(c3cc(C)ccc3C)CC2)c(C)n(C)c1C` is “inactive”; for `CCCCNS(=O)(=O)c1ccc2nc(-c3cccnc3)cc(C(=O)NCCC)c2c1` it is “inactive”; for `COc1ccc(CNC(=O)c2ccc(NC(=O)N3CCCCc4ccccc43)cc2)cc1` it is “inactive”.
On to `O=C(Nc1nnc(-c2ccccc2)s1)c1ccc(S(=O)(=O)N2CCCC2)cc1`, for which the Potency result was “inactive”.
As for `O=C(NCc1ccccc1)c1cnc2sc(N3CCCC3)nn2c1=O`, the entry is “inactive”; as for `CC(=O)Nc1oc(-c2cccc3ccccc23)nc1C#N`, “inactive”.
The entry for `CCCNC(=O)c1ccccc1NC(=O)c1nsc2ccccc12` is “inactive”.
As for `COc1cccc(-c2nnc(Nc3nc4c(OC)cccc4s3)o2)c1`, the entry is “inactive”.
